Laboratory results from PubChem BioAssay (NCI).
The panel holds about 79,000 compounds, 15% with a hit somewhere; the sample as a whole holds those more often. Calls of active or inactive are those of the source. Cut-off read from the data, not from the text of the source: active = growth inhibition above about 70%; inactive = the rest.

Experiments:
[1] = NCI Yeast Anticancer Drug Screen. Data for the rad50 strain (AID 155);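 note: 0% = growth of vehicle-only cultures of the same strain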; details: S. cerevisiae rad50 strain growth inhibition; at 50.0 µM; active compounds read high
Summary of the method: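 Compounds were tested on a yeast strain with an engineered DNA damage repair alteration; the reported value is growth inhibition normalised to vehicle treatment.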

[2] = NCI Yeast Anticancer Drug Screen. Data for the mec2-1 strain (AID 157); details: S. cerevisiae mec2-1 strain, at 50.0 µM, active compounds read high
Summary of the method: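 Vehicle-treated cultures served as reference for growth inhibition of compound-exposed mec2-1 yeast.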

[3] = NCI Yeast Anticancer Drug Screen. Data for the sgs1 mgt1 strain (AID 161);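 note: 0% = growth of cultures given vehicle only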; details: S. cerevisiae sgs1 mgt1 strain, at 50.0 µM, active compounds read high
Summary of the method: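 Mutant yeast exposed to compound; growth scored against vehicle-only wells.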

[4] = NCI Yeast Anticancer Drug Screen. Data for the cln2 rad14 strain (AID 165);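 note: 0% = growth equal to vehicle treated cultures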; details: S. cerevisiae cln2 rad14 strain, at 50.0 µM, active compounds read high
Summary of the method: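 Each compound was tested on cln2 rad14 yeast. Inhibition of growth was calculated against vehicle-exposed controls.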

[5] = NCI Yeast Anticancer Drug Screen. Data for the bub3 strain (AID 167); details: S. cerevisiae bub3 mutant strain, at 50.0 µM, active compounds read high
Summary of the method: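 Growth of a checkpoint-deficient yeast mutant is measured after compound exposure. Values represent inhibition relative to vehicle.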

[6] = NCI Yeast Anticancer Drug Screen. Data for the mlh1 rad18 strain (AID 175); details: S. cerevisiae mlh1 rad18 strain growth inhibition; at 50.0 µM; active compounds read high
Summary of the method: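 Vehicle-treated cultures served as the reference for growth inhibition in a yeast strain carrying DNA damage repair alterations exposed to each compound.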

Measured: growth inhibition

COC(=O)C1(O)C(=O)NC2=C1C(=O)c1ccccc1C2=O (configuration not stated)
inactive: [1] 9.75% | [2] 5.8% | [3] 8.05% | [4] -8.7% | [5] 28.9% | [6] 13.8%

S=C(NCc1ccccc1)Nc1ncn[nH]1
inactive: [1] 5.1% | [2] 0.25% | [3] -5.8% | [4] -22.9% | [5] 3.55% | [6] 3.8%

COc1ccccc1Nc1nc2c([nH]1)c(=O)n(C)c(=O)n2C
inactive: [1] -33.9% | [2] -15.2% | [3] -41.9% | [4] -32.8% | [5] -4% | [6] -5.85%

COc1ccc(/C=C2\CN(C)Cc3c2nc(N)nc3-c2ccc(OC)cc2)cc1
inactive: [1] 2.05% | [2] -13.1% | [3] 5.2% | [4] 38.1% | [5] -5.5% | [6] 5.75%

Cc1nnc2cc1CCCCCCCCC2
inactive: [1] 11.8% | [2] 6.25% | [3] 4.8% | [4] 5.2% | [5] -10.8% | [6] 4.9%

N#Cc1ccc(-n2cccc2)cc1
inactive: [1] -1.8% | [2] -1.6% | [3] 7.35% | [4] -26.8% | [5] -6.2% | [6] -4.5%

O=C(O)COc1ccc(C(=O)O)cc1
inactive: [1] 5.6% | [2] -19.9% | [3] 3.7% | [4] -53.7% | [5] -23.4% | [6] -6.15%

CN(CCO)CCN1c2ccccc2Sc2ccccc21
inactive: [1] -12.7% | [2] -26.3% | [3] -10.2% | [4] -13.9% | [5] -5.8% | [6] -0.65%

FC(F)(F)c1nc(Cl)c2cn[nH]c2n1
inactive: [1] -8.7% | [2] 39.6% | [3] -1.15% | [4] -16.9% | [5] 25.9% | [6] -24.4%

CCOC(=O)c1ccc(Nc2nc3ccc(C(F)(F)F)cc3nc2C(=O)OCC)cc1
inactive: [1] -24.6% | [2] 3% | [3] -11.9% | [4] -12.9% | [5] -6.2% | [6] -12.2%

Oc1cc2ccc3c(c2cc1O)CCc1cn[nH]c1-3
inactive: [1] 7.1% | [2] 9.25% | [3] 17.5% | [4] -0.55% | [5] 15.8% | [6] 15.5%

CC(=Nc1cc(Cl)cc(Cl)c1)c1ccncc1
inactive: [1] -25.1% | [2] -21.2% | [3] -31.4% | [4] -5.05% | [5] 16.4% | [6] -49.8%

CCCC(C)OC(=O)Nc1cccc(O)c1 (configuration not stated)
inactive: [1] -2.3% | [2] -10.9% | [3] -5.3% | [4] -10.9% | [5] -21.5% | [6] -5.05%

CCCCCCCCCCCCCCCCCCNC(=O)c1c(Br)c(Br)cc(Br)c1C(=O)O
inactive: [1] -1.45% | [2] 8.55% | [3] 13.2% | [4] -8.35% | [5] -3.7% | [6] 6.75%

COc1cc(/C=C/C(C)=O)ccc1OP(=O)(O)O
inactive: [1] -22.4% | [2] -24.4% | [3] -29.8% | [4] 0.1% | [5] -32.1% | [6] 7.65%

COC(=O)c1nc2c3c(cccc3c1C(=O)OC)Nc1ccccc1-2
inactive: [1] -3.2% | [2] 9.65% | [3] 0.35% | [4] 28.5% | [5] 19.4% | [6] -39.4%

CCCCOC(=O)COc1ccc(OC)cc1
inactive: [1] -4.5% | [2] -22.1% | [3] -13.3% | [4] -34.6% | [5] 3.45% | [6] 6.2%

CS(=O)(=O)N1C=CC2C(C=C1)C1(c3ccccc3)OC2(c2ccccc2)c2ccccc21 (configuration not stated)
inactive: [1] -9.75% | [2] -9.25% | [3] 0.35% | [4] -39.7% | [5] 2.95% | [6] -19.5%

COc1ccc(C(=O)CC2=NC3NN(c4ccccc4)C(=O)C3=C2CC(=O)c2ccc(OC)cc2)cc1 (configuration not stated)
inactive: [1] 48.1% | [2] 32.1% | [3] 55.5% | [4] 23.8% | [5] -2.25% | [6] 31.8%

c1cnc(NC(Nc2ncccn2)c2ccco2)nc1
inactive: [1] -6.5% | [2] -8.9% | [3] -5.55% | [4] -21.9% | [5] -12.2% | [6] -10.4%

O=C(NCCS(=O)(=O)N1C(=O)C2CCCN2C(=O)[C@@H]1Cc1ccccc1)OCc1ccccc1 (some centres not stated)
inactive: [1] -4.35% | [2] -0.55% | [3] -4.35% | [4] 19.4% | [5] 5.8% | [6] 26.1%

CCCCNC(=O)c1cccc(OC)c1OC
inactive: [1] 2.25% | [2] -1.55% | [3] 4.3% | [4] 2.35% | [5] -5.65% | [6] 3.45%

O=Cc1ccc(/C=C/C(=O)O)cc1
inactive: [1] -1.55% | [2] -10.1% | [3] -4.85% | [4] 5.9% | [5] -8.55% | [6] 1.1%

CC(=O)SSC12CC3CC(CC(C3)C1)C2
inactive: [1] -24.6% | [2] -17.4% | [3] -4.75% | [4] -48.9% | [5] 0.55% | [6] -7.7%

Cc1ccnc(N=C/C=C2/C=CC=CN2O)c1
inactive: [1] 0.25% | [2] -9.35% | [3] 1.75% | [4] 5.55% | [5] -8.45% | [6] -11.8%

CC1(S)CCC2CC1C2(C)C (configuration not stated)
inactive: [1] -15.7% | [2] -54.1% | [3] -35% | [4] 4.95% | [5] -27.4% | [6] -12.1%

CCOc1ccc(C(CC)c2cc3c(cc2OC)OCO3)cc1 (configuration not stated)
inactive: [1] -1.95% | [2] -0.1% | [3] -9.35% | [4] -42.8% | [5] 6% | [6] -1.7%

COC(=O)c1cc(C(c2cc(C)c(O)c(C(=O)OC)c2)c2cc(C)c(O)c(C(=O)OC)c2)cc(C)c1O
inactive: [1] -6.9% | [2] 10.6% | [3] -4.4% | [4] -6.2% | [5] -0.3% | [6] 3.9%

COc1ccc(C(=O)O[C@@H]2CCN3CC[C@H](C)[C@H]23)cc1
inactive: [1] 7.4% | [2] -22.5% | [3] 7.3% | [4] 12.7% | [5] -6.35% | [6] -74.8%

O=C(S)c1ccccc1Br
inactive: [1] 1.45% | [2] 0% | [3] 11.6% | [4] -54.9% | [5] -8% | [6] 3.8%

Nc1nc(N)nc(C2C=CCCC2)n1 (configuration not stated)
inactive: [1] -19.6% | [2] 1.85% | [3] -13% | [4] -32.6% | [5] -11.4% | [6] -18.1%

CCOC(=O)COc1c(C)cccc1Cl
inactive: [1] 4.2% | [2] 0.6% | [3] -0.25% | [4] -28.9% | [5] -23.6% | [6] -24.6%

COc1cccc2c1oc(=O)c1ccccc12
inactive: [1] 9.55% | [2] -6.75% | [3] -19.6% | [4] -66.8% | [5] -2.35% | [6] -5.85%

c1ccc(CC2COC(c3cccs3)=N2)cc1 (configuration not stated)
inactive: [1] 26.9% | [2] -13.2% | [3] 21.6% | [4] 18.1% | [5] 31.2% | [6] 9%

Cc1cc(Cl)ccc1Nc1nc2c(s1)C(=O)c1ccccc1C2=O
active: [1] 90.8% | [2] 84.9% | [3] 85.6% | [4] 86.5% | [5] 87.6% | [6] 91.4%

O=C(/C=C/c1ccccc1)Nc1ccccc1C(F)(F)F
inactive: [1] 4.45% | [2] 9.05% | [3] 0.7% | [4] -3.7% | [5] 12.6% | [6] 18.2%

N#CCC(=O)Nc1ccccc1
inactive: [1] 37% | [2] 15.7% | [3] 5.8% | [4] -11.8% | [5] 6.25% | [6] 26.2%
